LEDGF integ inh: blockers of LEDGF/p75-dependent integrase strand transfer – biochemical, TR-FRET, high throughput, primary screen | TR-FRET IN-LEDGF/p75 DNA integration, Eu/Cy5 | AID 743269, 2014 | inhibition, % at 3.7 µM | hit rate 0.64% among 370,000 | HIV-1 integrase (with human LEDGF/p75);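 active = inhibition above the screen-wide mean plus 3 SD, cut at about 13% in these data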;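 also: signal is the Cy5 over europium emission ratio at 671 and 618 nm; 0% = plate median of compound wells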
MBD2 DNA inh: inhibitors of MBD2 binding to methylated DNA, primary screen, biochemical, TR-FRET, DNA-binding domain, human; Methyl-CpG-binding domain protein 2 (Homo sapiens), Q9UBB5; MBD2 binding to methylated oligonucleotide; inhibition, % at 4.4 µM; hit rate 0.31% among 370,000; AID 686964, 2013; in the data active = inhibition above about 13%
Rin1-Abl PPI inh: inhibitors of Rin1-Abl protein binding, primary screen, biochemical, TR-FRET. inhibition, % at 7.35 µM. hit rate 0.4% among 360,000. AID 588664, 2011; in the data active = inhibition above about 5%, passing the limit was not always enough
proKLK7 act: proKLK7 zymogen activators, primary screen, biochemical, fluorescence intensity | Kallikrein-7 (Homo sapiens), P49862 | purified proKLK7, EDANS-DABCYL substrate fluorescence; 100% is mature enzyme control, 0% vehicle | activation, % at 7 µM | hit rate 0.9% among 370,000;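 active = activation above the mean of all tested compounds plus 3 SD, computed per campaign excluding outliers beyond control limits, cut at about 13% in these data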
Neddylation inh: inhibitors of cullin neddylation, primary screen, biochemical, TR-FRET, uHTS, NAE and Ubc12. NEDD8-conjugating enzyme Ubc12 (Homo sapiens) + NEDD8-activating enzyme E1 regulatory …. calls only at 25 µM. AID 651699, 2012. hit rate 0.58% among 360,000; in the data active = inhibition above about 36%
Target sequence (P61081 whole entry, looked up): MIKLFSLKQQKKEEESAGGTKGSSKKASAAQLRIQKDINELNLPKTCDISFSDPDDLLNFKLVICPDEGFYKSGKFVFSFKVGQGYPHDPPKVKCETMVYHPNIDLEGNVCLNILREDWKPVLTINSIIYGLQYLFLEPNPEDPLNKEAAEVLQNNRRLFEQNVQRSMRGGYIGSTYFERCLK
Target sequence (Q13564 whole entry, looked up): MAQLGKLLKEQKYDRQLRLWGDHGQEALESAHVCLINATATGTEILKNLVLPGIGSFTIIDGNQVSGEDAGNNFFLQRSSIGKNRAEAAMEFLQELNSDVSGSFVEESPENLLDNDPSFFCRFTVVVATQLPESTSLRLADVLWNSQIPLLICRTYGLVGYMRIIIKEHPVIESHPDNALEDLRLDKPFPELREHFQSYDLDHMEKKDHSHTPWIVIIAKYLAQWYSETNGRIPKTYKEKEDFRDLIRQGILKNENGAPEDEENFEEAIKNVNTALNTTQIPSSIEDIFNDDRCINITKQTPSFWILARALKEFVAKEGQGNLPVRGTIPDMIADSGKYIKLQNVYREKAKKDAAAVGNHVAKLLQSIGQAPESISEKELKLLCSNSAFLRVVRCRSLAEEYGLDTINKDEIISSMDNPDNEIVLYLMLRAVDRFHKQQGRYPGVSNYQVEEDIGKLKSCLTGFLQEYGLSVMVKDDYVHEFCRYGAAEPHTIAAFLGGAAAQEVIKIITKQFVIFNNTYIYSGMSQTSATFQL
UHRF1 MBD2 ctr: UHRF1 methylated DNA binding inhibitors, primary screen, counter-screen for MBD2 inhibitor project, biochemical, TR-FRET, human UHRF1, single concentration | E3 ubiquitin-protein ligase UHRF1 (Homo sapiens), Q96T88 | AID 687016, 2013 | hit rate 0.75% among 370,000 | UHRF1 binding to methylated oligo | inhibition, % at 4.4 µM; in the data active = inhibition above about 21%;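 also: UHRF1 SRA domain binding a hemimethylated CpG hairpin DNA probe; 0% = median of test compound wells and 100% = reference inhibitor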
KLK7 act conf: proKLK7 zymogen activators, confirmation, biochemical, fluorescence intensity, triplicate | AID 686949, 2013 | activation, % at 7 µM | purified proKLK7, EDANS-DABCYL substrate fluorescence; scaled: vehicle 0, mature enzyme 100 | shares compounds with proKLK7 act | hit rate 68% among 3,200;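 active = activation, as change over the incubation, above the mean of all tested compounds plus 3 SD, cut at about 13% in these data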
EDANS-DABCYL int: EDANS-DABCYL substrate optical interference, artefact control for kallikrein-7 zymogen activator project, biochemical, fluorescence intensity, high throughput; hit rate 80% among 3,200; shares compounds with proKLK7 act; no enzyme, 4 h; solvent 0%, active enzyme control 100%; activation, % at 7 µM; AID 686952, 2013;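 active = activation above the all-compound mean plus 3 SD, ignoring values outside control-based bounds, cut at about 4.8% in these data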;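 also: value is the 4 h activation minus the activation read at time zero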
EDANS interf: optically interferes with EDANS-DABCYL fluorescence, kallikrein-7 activator counter-screen; hit rate 20% among 250; EDANS-DABCYL peptide fluorescence interference, no enzyme; shares compounds with proKLK7 act; EC50, µM;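 active = compounds that raise the fluorescence signal in this interference counterscreen, with EC50 at or below 10 µM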;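 also: intact quenched peptide substrate alone read at 355 nm excitation and 520 nm emission; signal is fluorescence gain from T0 to T4 after four hours at room temperature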
UHRF1 DNA bind: UHRF1 methylated DNA binding inhibitors, counter-screen for MBD2 inhibitor project, biochemical, TR-FRET, human UHRF1; shares compounds with MBD2 DNA inh; UHRF1 binding to methylated oligonucleotide; inhibition, % at 4.4 µM; hit rate 25% among 1,000; in the data active = inhibition above about 21%;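 also: UHRF1 SRA domain binding a labeled hemimethylated CpG hairpin DNA; 0% = vehicle only and 100% = reference inhibitor with vehicle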
MBD2 confirm: inhibitors of MBD2 binding to methylated DNA, confirmation, biochemical, TR-FRET, DNA-binding domain, human | shares compounds with MBD2 DNA inh | TR-FRET MBD2-DBD binding to methylated oligonucleotide | inhibition, % at 4.4 µM | hit rate 26% among 1,000 | AID 720531, 2013
IN multimer up: HIV-1 IN multimer formation enhancers, counter-screen for LEDGF/p75 integration inhibitor project, biochemical, TR-FRET; shares compounds with LEDGF integ inh; TR-FRET HIV-1 integrase multimerization; activation, % at 7.7 µM; hit rate 17% among 2,000; AID 1053131, 2014; in the data active = activation above about 8.9%
TRFRET interf: TR-FRET optical interference artefacts, confirmation, artefact control for LEDGF/p75-dependent integration inhibitor project, biochemical, HIV-1 IN multimerization; shares compounds with LEDGF integ inh; TR-FRET optical interference counterscreen; inhibition, % at 7.7 µM; 2,000 tested, under 10 active;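 active = inhibition above the mean over all tested compounds plus 3 SD, which no compound reached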;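 also: 0% = integrase with antibodies and DMSO and 100% = antibodies without integrase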
LEDGF integ conf: inhibitors of HIV-1 IN-LEDGF/p75 DNA integration, confirmation, biochemical, TR-FRET | shares compounds with LEDGF integ inh | TR-FRET LEDGF/p75-dependent HIV-1 integration | inhibition, % at 3.7 µM | hit rate 36% among 2,000 | AID 1053136, 2014
Starred values were filed as active, the others as inactive; i = inactive; x = no result given. Sampled rows, rich in hits. Any-hit rate of the full collection: about 3.1%. Rule as the data show it, unless noted: active = inhibition above about 14%; inactive = the rest.

SMILES | LEDGF integ inh | MBD2 DNA inh | Rin1-Abl PPI inh | proKLK7 act | Neddylation inh | UHRF1 MBD2 ctr | UHRF1 DNA bind | MBD2 confirm | others
O=C(C=Cc1ccco1)c1ccco1 | 73* | 20* | 3 | -2 | i | 58* | 11 | 1 | IN multimer up=2;TRFRET interf=-8;LEDGF integ conf=7
N#Cc1c(SCC(=O)Nc2nccs2)sc2c(O)cc(=O)[nH]c12 | 18* | 35* | 1 | 0 | i | 77* | 27* | 15* | IN multimer up=44*;TRFRET interf=-156;LEDGF integ conf=34*
CCOc1ccc(NS(=O)(=O)c2ccc(C(=O)N(C)Cc3cccc(OC)c3OC)cc2)cc1 | 1 | -2 | -1 | 0 | i | -2 | x | x
O=C(CCCC(=O)NC1CCCC1)NC1CCCC1 | 3 | -5 | 0 | 0 | i | 2 | x | x
COC(=O)C1CCN(C(=O)c2cc(-c3ccco3)nc3ccccc23)CC1 | 28* | 22* | 4 | 48* | i | 40* | 30* | 22* | KLK7 act conf=36*;EDANS-DABCYL int=27*;EDANS interf=>70;IN multimer up=15*;TRFRET interf=-74;LEDGF integ conf=49*
O=C(COc1ccc(F)c(Cl)c1)N[C@H]1CCCN(CC2CC2)C1 | 0 | -6 | x | x | x | 1 | x | x
CCCCn1nnnc1C1(C)CCC(=O)N1CCCn1ccnc1 (configuration not stated) | 16* | 14* | x | 1 | i | 17 | 17 | 16* | IN multimer up=4;TRFRET interf=-13;LEDGF integ conf=7
CCN(CC(=O)Nc1c(F)cccc1F)C(=O)/C=C/c1ccc2ccccc2n1 | 10 | 30* | 2 | 0 | i | 64* | 66* | 58*
C[C@H]1[C@@H](NC(=O)/C=C/c2ccccc2)CC[C@@]23CCCN2C(=O)CCC[C@@H]13 | 2 | -4 | x | x | x | -5 | x | x
CCN(CC)CCCNc1ccc2ncn3c4ccc(O)cc4c(=O)c1c23 | 36* | -21 | -101 | 71* | i | -208 | x | x | KLK7 act conf=9;EDANS-DABCYL int=28*;IN multimer up=20*;TRFRET interf=-71;LEDGF integ conf=14*
Cc1ccc(C)n1/N=C1/NC(=O)CS1 | 58* | 39* | 4 | -1 | i | 76* | 48* | 17* | IN multimer up=3;TRFRET interf=-15;LEDGF integ conf=66*
CC1(C)CC2CC(C)(CN2C(=O)COC(=O)c2cc(Cl)cc(Cl)c2N)C1 (configuration not stated) | 0 | -5 | 2 | -3 | i | -2 | x | x
Cc1ccc(-c2c(C#N)c(N)n(-c3ccc(C)cc3)c(=O)c2C#N)cc1 | 6 | 7 | 0 | 21* | i | 4 | x | x | KLK7 act conf=187*;EDANS-DABCYL int=270*
FC(F)(F)c1ccc(Cn2ccc3ccc(-c4ccc5ccn(Cc6ccccc6)c5c4)cc32)cc1 | 4 | -9 | x | -1 | x | -2 | x | x
O=C(NCCCN1CCCC1=O)c1cc2nc(-c3ccco3)cc(C(F)(F)F)n2n1 | 20* | -2 | -2 | 14* | x | -2 | x | x | KLK7 act conf=13*;EDANS-DABCYL int=2;EDANS interf=>69;IN multimer up=-1;TRFRET interf=3;LEDGF integ conf=6
N#CC1=C(N)C(C#N)(C#N)[C@H](c2ccoc2)[C@H]2CN(Cc3ccccc3)CC=C12 | 19* | -8 | -5 | 13* | i | -1 | x | x | KLK7 act conf=2;EDANS-DABCYL int=3;IN multimer up=2;TRFRET interf=-7;LEDGF integ conf=3
CCCCC(=O)NC(=S)Nc1ccc(NC(=O)C(C)C)c(OC)c1 | 1 | -1 | -8 | 0 | i | -1 | x | x
CC(=O)N1CCc2cc3nc(C)cc(C)c3cc21 | 52* | 2 | -6 | 25* | x | 2 | x | x | KLK7 act conf=2;EDANS-DABCYL int=3;IN multimer up=1;TRFRET interf=-3;LEDGF integ conf=-5
Cc1ccc(NC(=O)CCOc2ccccc2)cc1 | -1 | 59* | 2 | 0 | i | 0 | 4 | 3
COCCN(C(=O)c1ccc2ccccc2c1)c1c(N)n(Cc2ccccc2)c(=O)[nH]c1=O | 1 | 6 | -5 | 0 | i | 4 | x | x
CN(C)c1ncc(C2=C(Cl)C(=O)C(N3CCCC3)=C(Cl)C2=O)s1 | 63* | 24* | 11* | 5 | i | 73* | 36* | 24*
Cc1cc(NC(=O)CCC(=O)N(Cc2ccc(F)cc2)C(C(=O)NC2CCCC2)c2ccco2)no1 (configuration not stated) | 2 | 0 | 3 | 0 | i | 1 | x | x
CN(Cc1ccccc1)Cc1c(O)ccc2ccccc12 | 4 | 3 | 0 | -1 | i | 0 | x | x
Cc1nn(-c2ccccc2)c(C)c1C(=O)OC(C)C(=O)NC1CCCCC1C (configuration not stated) | -1 | 6 | 2 | 0 | i | 0 | x | x

Screening data as filed in PubChem BioAssay.
